Test systems include NCI-H23 lung; NCI-H226 lung; NCI-H322M lung; HOP-62 NSCLC; NCI-H460 lung; HOP-92 NSCLC; NCI-H522 lung; A549/ATCC NSCLC; 786-0 renal; COLO 205 colon; DU-145 prostate; K-562 leukemia; MALME-3M melanoma; MDA-MB-231 breast; RXF 393 renal; SF-268 CNS; SF-295 CNS; SF-539 CNS; UACC-257 melanoma; M14 melanoma.
Holding throughout (assay): NCI-60 one-dose screen, 48 h (100 = growth as untreated, 0 = no growth, -100 = all killed)
Common to all, as to settings: 10 µM

The structures appear in SMILES notation. Compounds without any hit were thinned out: in the full panel of roughly 83,000, 20% have a hit.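 Treatment: one concentration, 48 hours, 96-well format. Scoring: percent growth, with anything below 10 considered active.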 Unmarked numbers belong to inactive results. The source made the active and inactive calls.

Turning to `CCOc1ccc2[nH]c(=S)sc2c1`, the growth is 94.4% with NCI-H23 lung; 109% in the experiment with NCI-H226 lung; 105% in the experiment with NCI-H322M lung; 99.1% with HOP-62 NSCLC; 110% in the experiment with NCI-H460 lung; 82.2% in the experiment with HOP-92 NSCLC. Besides, the growth in the experiment with NCI-H522 lung was 104%; in the experiment with A549/ATCC NSCLC, 103%; in the experiment on 786-0 renal it was 99.7%; in the experiment on COLO 205 colon it was 112%; in the experiment on DU-145 prostate it was 111%; with K-562 leukemia, 90.8%. Besides, the growth in the experiment with MALME-3M melanoma was 97.8%; with MDA-MB-231 breast it was 104%; in the experiment on RXF 393 renal, 116%; in the experiment with SF-268 CNS, 103%; with SF-295 CNS, 111%; in the experiment with SF-539 CNS, 106%. Moreover, the growth with UACC-257 melanoma was 104%; with M14 melanoma, 99%.
For the compound `COc1cc2c(cc1O)CC[C@@H]1C2CC[C@@]2(C)C1CC[C@@H]2O` (stereo partly drawn), the growth in the experiment on NCI-H23 lung was 406%; in the experiment on NCI-H226 lung, 57.7%; in the experiment with NCI-H322M lung, 53.5%; with HOP-62 NSCLC, 33.3%; in the experiment on NCI-H460 lung it was 8.58% (active); in the experiment with HOP-92 NSCLC it was 79.8%. In addition, the growth is 1.84% (active) with NCI-H522 lung; 13.9% in the experiment with A549/ATCC NSCLC; 36% in the experiment with 786-0 renal; 82.5% in the experiment with COLO 205 colon; 11% with DU-145 prostate; 2.79% (active) in the experiment on K-562 leukemia. Moreover, the growth was 48.1% in the experiment on MALME-3M melanoma; 26.7% with MDA-MB-231 breast; -4.44% (active) in the experiment with RXF 393 renal; 50.6% with SF-268 CNS; 25.2% in the experiment with SF-295 CNS; -4.91% (active) with SF-539 CNS. In addition, the growth with UACC-257 melanoma is 23.3%.
Regarding `O=[N+]([O-])c1cccc(C(F)(F)F)c1`, the growth is 101% with NCI-H23 lung; 98.5% with NCI-H226 lung; 132% in the experiment on NCI-H322M lung; 96.9% with HOP-62 NSCLC; 98.1% in the experiment on NCI-H460 lung; 87.8% in the experiment on HOP-92 NSCLC. Besides, the growth in the experiment on NCI-H522 lung was 85.5%; in the experiment with A549/ATCC NSCLC, 94.7%; with 786-0 renal, 107%; in the experiment with COLO 205 colon, 108%; in the experiment on DU-145 prostate, 120%; with K-562 leukemia it was 119%. Further, the growth was 135% in the experiment on MALME-3M melanoma; 98% in the experiment on MDA-MB-231 breast; 98.7% with RXF 393 renal; 102% in the experiment with SF-268 CNS; 101% with SF-295 CNS; 102% in the experiment on SF-539 CNS. In addition, the growth with UACC-257 melanoma was 97.3%; in the experiment on M14 melanoma it was 97.9%.
`N#CCc1ccc([N+](=O)[O-])cc1`: the growth in the experiment on NCI-H23 lung is 98.5%; with NCI-H226 lung it was 98.2%; in the experiment on NCI-H322M lung it was 99.1%; in the experiment on HOP-62 NSCLC it was 90.7%; in the experiment on NCI-H460 lung, 102%; in the experiment on HOP-92 NSCLC it was 92.7%. Moreover, the growth is 101% in the experiment on NCI-H522 lung; 96.6% with A549/ATCC NSCLC; 106% in the experiment with 786-0 renal; 105% in the experiment on COLO 205 colon; 113% in the experiment on DU-145 prostate; 114% with K-562 leukemia. Further, the growth in the experiment on MALME-3M melanoma was 148%; in the experiment on MDA-MB-231 breast, 100%; in the experiment with RXF 393 renal, 113%; in the experiment on SF-268 CNS it was 106%; in the experiment on SF-295 CNS, 95.3%; in the experiment on SF-539 CNS it was 101%. Also, the values for the growth in the experiment with UACC-257 melanoma and with M14 melanoma were 74% and 101%, respectively.
Consider `COc1nc(N)nc2c1ncn2C1OC(CO)CC1O` (stereo not drawn), for which the growth is 103% with NCI-H23 lung; 103% in the experiment with NCI-H226 lung; 96.8% in the experiment on NCI-H322M lung; 100% in the experiment with HOP-62 NSCLC; 115% with NCI-H460 lung; 95.3% with HOP-92 NSCLC. In addition, the growth with NCI-H522 lung is 106%; in the experiment with A549/ATCC NSCLC, 111%; in the experiment on 786-0 renal, 95.4%; in the experiment on COLO 205 colon it was 104%; in the experiment with DU-145 prostate, 110%; with K-562 leukemia, 101%. The growth with MALME-3M melanoma was 100%; in the experiment with MDA-MB-231 breast, 112%; in the experiment on RXF 393 renal, 112%; with SF-268 CNS it was 108%; with SF-295 CNS it was 113%; with SF-539 CNS, 45.6%. Besides, the growth in the experiment with UACC-257 melanoma was 111%; in the experiment with M14 melanoma, 104%.
As for `COS(=O)(=O)c1ccc(Br)cc1`, the growth in the experiment on NCI-H23 lung was 97.6%; with NCI-H226 lung it was 101%; in the experiment with NCI-H322M lung, 118%; in the experiment on HOP-62 NSCLC, 95.6%; in the experiment on NCI-H460 lung it was 115%; in the experiment with HOP-92 NSCLC, 98.1%. The growth was 104% in the experiment on NCI-H522 lung; 103% with A549/ATCC NSCLC; 111% in the experiment with 786-0 renal; 104% in the experiment on COLO 205 colon; 102% in the experiment with DU-145 prostate; 136% with K-562 leukemia. The growth in the experiment with MALME-3M melanoma is 119%; in the experiment on MDA-MB-231 breast it was 92.5%; in the experiment on RXF 393 renal it was 105%; with SF-268 CNS it was 84.9%; in the experiment on SF-295 CNS it was 107%; in the experiment on SF-539 CNS, 102%. The growth in the experiment on UACC-257 melanoma is 93%.
Take `O=C(CS)Nc1ccc2ccccc2c1`: the growth with NCI-H23 lung was 111%; with NCI-H226 lung it was 121%; with NCI-H322M lung, 127%; with HOP-62 NSCLC, 120%; with NCI-H460 lung, 97.6%; in the experiment with HOP-92 NSCLC, 101%. Further, the growth in the experiment on NCI-H522 lung is 118%; in the experiment with A549/ATCC NSCLC, 122%; in the experiment with 786-0 renal, 105%; in the experiment on COLO 205 colon, 112%; in the experiment on DU-145 prostate it was 113%; with K-562 leukemia, 96.8%. In addition, the growth is 126% with MALME-3M melanoma; 106% in the experiment on MDA-MB-231 breast; 82.8% in the experiment on RXF 393 renal; 85.8% in the experiment with SF-268 CNS; 123% in the experiment on SF-295 CNS; 99.5% in the experiment on SF-539 CNS. In addition, the growth is 133% in the experiment on UACC-257 melanoma and 111% in the experiment on M14 melanoma.
Turning to `c1ncc2[nH]cnc2n1`, the growth was 104% in the experiment with NCI-H23 lung; 99.5% in the experiment on NCI-H226 lung; 85.7% in the experiment on NCI-H322M lung; 104% in the experiment with HOP-62 NSCLC; 105% with NCI-H460 lung; 89.4% with HOP-92 NSCLC. For the same compound, the growth in the experiment with NCI-H522 lung was 89.2%; in the experiment with A549/ATCC NSCLC, 86.7%; in the experiment on 786-0 renal, 95.2%; in the experiment with COLO 205 colon, 101%; in the experiment on DU-145 prostate, 96.6%; with K-562 leukemia, 102%. In addition, the growth is 126% with MALME-3M melanoma; 111% in the experiment with MDA-MB-231 breast; 112% in the experiment with RXF 393 renal; 104% in the experiment with SF-268 CNS; 116% in the experiment with SF-295 CNS; 98.3% in the experiment with SF-539 CNS. Further, the growth is 87.1% with UACC-257 melanoma and 97.9% in the experiment on M14 melanoma.

Source of the values: PubChem BioAssay (NCI).
